High-throughput results (PubChem BioAssay)
miR122 inh: miR-122 Renilla sensor signal increase in Huh7, primary screen, miR-122 inhibitor project, cell-based, single point, plate reader. Huh7 miR-122 Renilla luciferase sensor, 48 h; neutral wells = 0, positive control = 100. activation (reporter increase), % at 12.5 µM. actives 0.3% (n = 340,000). AID 602342, 2012;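 active means mean replicate activation score at least 90 and every replicate individually at or above 90; inconclusive means only one of the two criteria met; inactive means neither criterion met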;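 further: higher luciferase means less miR-122 activity so hits act as miR-122 inhibitors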
Statin myotox sup: suppressors of statin myotoxicity in C2C12 myotubes, primary screen, cell-based, single point, plate reader | C2C12 myotubes + simvastatin, ATP luminescence, 48 h; scaled: DMSO 0, geranylgeraniol control 100 | rescue of ATP level, % at 7.49 µM | actives 0.78% (n = 330,000) | AID 602340, 2012;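 active means mean ATP rescue above about 67%, or every replicate alone reaching that limit, limit read from the data, passing the limit was not always enough; inconclusive means no clear call, values can overlap the other calls; inactive means mean under the limit and some replicate under it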;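 further: myotubes were challenged with 10 µM simvastatin during compound exposure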
INS-1E GSIS act: GLuc luminescence reporter in INS-1E cells, primary screen for activators of glucose-dependent secretion of insulin; INS-1E GLuc reporter insulin secretion, 2-3 h; activation, % at 16.6 µM; actives 0.61% (n = 370,000);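 active means lowest replicate activation of at least 40%, so every replicate reaches that level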;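 further: 0% = median of neutral control wells and 100% = median of IBMX positive control wells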
HIV Env fusion: inhibitors of HIV-1 Env-driven cell-cell fusion, primary screen, HeLa-JRFL effector, CEM21 target cells, luciferase | inhibition, % at 12.3 µM | actives 1.1% (n = 360,000) | AID 651610, 2012;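 active means mean replicate inhibition score of at least 50 and every replicate individually at or above 50; inconclusive means only one of the two criteria met; inactive means mean below 50 and not all replicates reaching 50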;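 further: 0% = plate neutral controls and 100% = maraviroc near 300 nM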
PAX8 reporter: inhibitors of PAX8-driven TPO luciferase reporter, primary screen, RMG-I cells, single concentration; AID 652154, 2013; SteadyGlo, 24 h; actives 1.2% (n = 360,000); inhibition, % at 12.6 µM;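 active means mean replicate inhibition at least 60% with every replicate also reaching 60%; inconclusive means only one of the two criteria is met; inactive means mean below 60% and not all replicates reaching 60%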;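 further: luciferase light reporting Pax8 driven TPO promoter activity; plate controls were median of neutral control wells for no effect and mitoxantrone controls for full effect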
EWS-Fli block: EWS/Fli-driven NR0B1 reporter inhibitors, primary screen, A673 cells, NR0B1 luciferase, luminescence, MLPCN library; viability-normalised; inhibition, % at 12.6 µM; actives 0.67% (n = 350,000); AID 651661, 2012;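 active means mean inhibition of at least 50% after viability correction, with every replicate also passing that limit; inconclusive means mean reaches 50% but only one of two replicates passes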;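 further: firefly luciferase signal divided by Alamar Blue viability fluorescence both relative to DMSO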
Active calls of the source: *; ? = inconclusive; · = no result shown; [ ] = another dose, or the depositor's remark. Compounds with a hit are over-represented: about 3.1% of the library has one in this group of screens.

SMILES	miR122 inh	Statin myotox sup	INS-1E GSIS act	HIV Env fusion	PAX8 reporter	EWS-Fli block
C[C@H](CO)N1C[C@H](C)[C@@H](CN(C)Cc2ccccc2)Oc2cc(C#C[C@@H](C)O)ccc2S1(=O)=O	47.0[16.7 µM]	-68.6	9.4	-0.7[16.7 µM]	·	-2.3
CC(=O)Nc1cccc(-c2ccnc3c2CC(C(=O)NCCc2ccccc2)O3)c1 (configuration not stated)	12.1	-54.2	7.4	-3.1	42.5	55.3*
C[C@H]1CN([C@@H](C)CO)C(=O)c2cc(-c3ccc(F)cc3)cnc2O[C@H]1CN(C)C(=O)c1ccncc1	-1.6[16.7 µM]	2.2	9.6	11.9[16.7 µM]	·	-3.4
CCC1(C)Cc2ccccc2-c2nc(SC)[nH]c(=O)c21 (configuration not stated)	·	24.0	60.2*	80.0*	-8.8	-12.3
CCn1c(/C=C/c2c[nH]c3ccccc23)nc2ccccc2c1=O	·	·	19.4	-36.0	-92.3	-74.0
O=C(Nc1ccc2ncccc2c1)c1cccc(Br)c1	3.6	-7.0	-6.1	-86.5	-70.7	-131.4
CCOC(=O)[C@@H]1[C@H]2COc3ccc(Br)cc3[C@@H]2N2C(=O)N(c3ccc(Cl)cc3)C(=O)[C@@]12C	-3.1	7.9	-15.8	66.7*	4.6	6.1
CCOc1ccc(C(=O)Nc2nc(C)c(C(=O)OC)s2)cc1	-6.4	·	1.2	-145.9	-61.8	73.1*
C[C@H](CO)N1C[C@H](C)[C@H](CN(C)C(=O)Nc2ccc3c(c2)OCO3)Oc2ncc(-c3cccnc3)cc2C1=O	-1.5[16.7 µM]	-1.5	10.8	6.6[16.7 µM]	·	-1.3
Cc1nc(SCC(=O)NCc2ccco2)c2c3c(sc2n1)CCCC3	-6.7	·	·	·	·	·
COc1cccc(S(=O)(=O)Nc2ccc3c(c2)[C@@H]2C[C@H](CC(=O)NCCc4ccccc4)O[C@@H](CO)[C@@H]2O3)c1	41.6[16.7 µM]	8.9	-36.0	-0.2[16.7 µM]	21.9	7.5
COc1ccc(OC)c(S(=O)(=O)Nc2ccc(C(C)=O)cc2)c1	99.6*	-4.6	·	-101.7	·	·
O=S(=O)(c1ccccc1)N(CC(O)COc1ccccc1)c1ccccc1 (configuration not stated)	130.6*	37.4	-29.9	9.9	-0.7	5.5
Cc1c(C)c2ccc(OCC(=O)N(C)C)c(C)c2oc1=O	-3.4	97.9*	·	·	·	·
Cc1ccc(C(C(=O)NC2CCCC2)N(Cc2cccs2)C(=O)CNC(=O)c2cccs2)o1 (configuration not stated)	0.8	136.0*	·	-71.2	·	·
NS(=O)(=O)c1ccc(NC(=O)c2ccc(S(=O)(=O)N3CCc4ccccc43)cc2)cc1	-14.7	2.8	0.6	17.7	9.8	12.4
COc1ccc2oc(C)c(C(=O)c3ccc([N+](=O)[O-])cc3)c2c1	·	·	29.4	·	93.0*	-7.7
C[C@@H]1CN([C@H](C)CO)C(=O)c2cc(NC(=O)Nc3ccc(F)cc3)ccc2O[C@H]1CN(C)Cc1ccc(Oc2ccccc2)cc1	-0.5[16.7 µM]	·	-20.6	13.2[16.7 µM]	·	2.1
CO[C@H]1CN(C)C(=O)c2ccc(NC(=O)Nc3cccc(F)c3)cc2OC[C@H](C)NC[C@H]1C	·	-7.8	17.5	75.5*[16.7 µM]	10.6	-11.1
CNC(=S)N1N=C(c2ccc(C)cc2)CC1c1cc(OC)ccc1OC (configuration not stated)	·	·	-4.2	1.1	26.9	25.6
CC(=O)N1[C@H](C(=O)NC2CCC2)[C@@H](CO)[C@@H]2Cn3c(ccc(C4=CCCC4)c3=O)[C@@H]21	·	·	-8.7	·	·	-1.3
COc1cccc(NS(=O)(=O)c2ccc(Br)s2)c1	218.3*	7.2	·	-68.7	·	·
CCCCc1cc(=O)oc2cc(OCc3nn[nH]n3)ccc12	-3.1	15.5	·	-4.3	-12.3	-5.3
Cc1c(Br)c([N+](=O)[O-])nn1CC(=O)Nc1sc2c(c1C(=O)OC(C)C)CCCC2	-1.8	8.4	46.0*	-30.2	21.2	·
CS(=O)(=O)Nc1cccc(NC(=O)C2Cc3c(-c4cccc(F)c4)ccnc3O2)c1 (configuration not stated)	9.8	-29.3	-9.8	-129.0	54.8	63.5*
SMILES	miR122 inh	Statin myotox sup	INS-1E GSIS act	HIV Env fusion	PAX8 reporter	EWS-Fli block
Cc1cccc(N2CCN(C(=O)c3ccc4[nH]c(C)c(C)c4c3)CC2)c1C	49.0	-9.8	-5.2	·	28.5	54.1*
CCCCCCC1CCC(C(=O)NC(CCSC)C(=O)NC(C(=O)OC)C(C)C)CC1 (configuration not stated)	-5.5	-8.4	·	57.5*	·	·
CCCN(C)C[C@H]1OCCCC[C@@H](C)Oc2ccc(NS(C)(=O)=O)cc2C(=O)N([C@@H](C)CO)C[C@H]1C	-2.3[16.7 µM]	19.3	10.9	4.7[16.7 µM]	-20.0	1.4
C[C@@H]1CCCCO[C@@H](CN(C)CC2CC2)[C@H](C)CN([C@H](C)CO)C(=O)c2cc(NC(=O)CCC(F)(F)F)ccc2O1	·	·	-4.8	·	5.6	-7.2
Cc1ccc(N2CN(Cc3ccco3)CNC2=S)c(C)c1	·	·	-16.9	·	61.3*	13.2
O=C(Nc1nc(-c2ccc3ccccc3c2)cs1)C1CCN(S(=O)(=O)c2cccs2)CC1	·	·	17.4	21.0	8.2	7.2
COC(=O)C1=C(C)N(Cc2ccc(C(F)(F)F)cc2)C(=NCc2ccc(C(F)(F)F)cc2)NC1c1cccc(C(F)(F)F)c1 (configuration not stated)	·	·	·	9.4	34.5	48.5
CO[C@H]1CN(C)C(=O)c2cc(NC(C)=O)ccc2OC[C@@H](C)N(Cc2ccccc2C(=O)O)C[C@H]1C	-8.8[16.7 µM]	8.6	6.6	-1.6[16.7 µM]	-1.1	-4.7
O=C(NCc1cccnc1)Nc1ccc(Br)cc1Cl	·	·	16.8	56.0*	-11.7	-6.4
CC1CC(C)CN(C(=O)CSC2=Nc3ccccc3C3=NC(Cc4c[nH]c5ccccc45)C(=O)N23)C1 (configuration not stated)	211.9*	8.0	·	·	·	·
Cc1sc2ncnc(N3CCC(C(=O)N(C)CC(=O)Nc4ccccc4Cl)CC3)c2c1C	-15.3	-9.0	-18.4	24.0	29.6	·
Cc1ccc(S(=O)(=O)Nc2ccc3c(c2)C(=O)N([C@H](C)CO)C[C@@H](C)[C@@H](CN(C)S(=O)(=O)c2ccc(F)cc2)OCCCC[C@H](C)O3)cc1	-5.9[16.7 µM]	·	-0.9	-28.2[16.7 µM]	1.6	1.0
O=C(C[C@@H]1C/C=C/CC[C@H](Cc2ccc(F)cc2)C(=O)O[C@H](c2ccccc2)CNC1=O)NCCO	·	-23.9	-7.9	66.9*	-94.5	3.6
CO[C@@H]1CN(C)C(=O)c2ccc(NS(=O)(=O)CC(F)(F)F)cc2OC[C@@H](C)N(C(=O)c2ccc3c(c2)OCO3)C[C@@H]1C	·	5.5	-5.2	64.5*[16.7 µM]	-15.7	-13.7
Cc1ccccc1C(=O)NCc1nnc(SCC(=O)N2CCN(c3ccccc3)CC2)n1C	-3.4	100.8*	·	·	·	·
COc1cccc(C(=O)N(Cc2ccccc2)Cc2cc3cc4c(cc3[nH]c2=O)OCCO4)c1	4.6	-16.4	-8.0	-21.9	·	·
COc1ccc(C(=O)N/N=C/c2ccc(OC(=O)c3cccs3)cc2)cc1	·	·	8.3	·	100.7*	-3.1
Cc1ccc(NS(=O)(=O)c2ccc(-c3cnc(C4CC4)o3)cc2)c(C)c1	57.6	-112.7	3.1	-318.0	40.1	52.1*
